Screening data as filed in PubChem.
Rows were chosen to be rich in hits. Some 21% of all compounds tested hit in one or more screens of this group.
CHX counter = affects cycloheximide protein synthesis inhibition readout, counter-screen; cell reporter, cycloheximide protein synthesis inhibition counterscreen; max response, %; hit rate 12% among 300,000; AID 2314; in the data active means max response mostly above about 13%, no sharp cut-off; inactive means mostly below about 14%; further: read at 38.3 µM for the half of the compounds with a filed dose
SARS PLpro yeast = SARS-CoV PLP inhibition in yeast | S. cerevisiae expressing SARS-CoV PLpro, growth rescue | Potency, µM (doses to about 32.9 µM), most hits filed as activators | hit rate 0.19% among 330,000; further: nearly all actives have a fitted effect of over 55% in size
Pf growth 96h = P. falciparum growth inhibition at 96 hour, primary screen for plastid delayed-death inhibitors | P. falciparum luciferase reporter growth, 96 h | Potency, µM (doses to about 28.7 µM), actives largely listed as inhibitors | hit rate 6.9% among 320,000 | AID 504834; active means well fitted inhibition curve with a large enough effect; inconclusive means small, poorly fitted or top-dose-only effect, or another doubt; inactive means no such curve, though single readings can be large or run the other way
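Two-generation exposure (96 h) targets delayed-death phenotype. Reporter parasites carrying integrated firefly luciferase, in red cells at 2% hematocrit and 0.05% parasitemia final, kept at 37 C, 5% CO2; luminescence loss indicates inhibition.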
Pf growth 48h = inhibits P. falciparum growth in the first generation, 48 h. Potency, µM (highest dose often 28.7 µM), hits mostly inhibitors. AID 504832. hit rate 5.9% among 310,000. P. falciparum luciferase growth in erythrocytes, 48 h; active means well fitted inhibition curve with a large enough effect; inconclusive means small, poorly fitted or top-dose-only effect, or another doubt; inactive means no such curve, though single readings can be large or run the other way
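Erythrocytes infected with P. falciparum carrying an integrated firefly luciferase reporter (2% hematocrit, 0.1% parasitemia final) were exposed to compounds in RPMI 1640 with 0.5% Albumax at 37 C, 5% CO2. Growth inhibition was scored as reduced luminescence.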
Shiga inhibitor = blocks Shiga toxin action in Vero cells; Vero cells, Shiga toxin protein synthesis inhibition reporter; inhibition, % at 38.7 µM; hit rate 9.2% among 290,000; AID 2315; in the data active means inhibition mostly above about 28%, no sharp cut-off; inactive means mostly below about 43%
NS1 function inh = inhibitors of influenza NS1 protein function. AID 2326. Potency, µM (series often up to 46.1 µM). hit rate 0.4% among 270,000; further: actives are rising curves; nearly all actives have a fitted effect of over 50% in size
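Read-out: OD600 growth recovery of NS1-expressing budding yeast. Cells grown overnight at 30C in -URA glucose medium, washed, resuspended and diluted 1:100 in 2% galactose assay medium, pH 6.0. Same strain lacking NS1 served as positive control.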
Large screens that a line does not name were inactive. Unless noted, the call rests on the fitted dose curve.

O=C(CN1C(=O)NC2(CCc3ccccc32)C1=O)c1c[nH]c2ccccc12 (stereo not drawn)	Pf growth 96h inconclusive, Pf growth 48h 8.3µM (no result: CHX counter, Shiga inhibitor, NS1 function inh)
COc1cc(/C=N/Nc2ccccc2C(F)(F)F)ccc1O	CHX counter 33.1, Pf growth 96h inconclusive, Shiga inhibitor 69.2
CC(NCCC(c1ccccc1)c1ccccc1)c1ccccc1 (stereo not drawn)	Pf growth 96h 11µM, Pf growth 48h 13µM
CN(C)c1cccc(C(=O)NCc2ccc(Cl)cc2)c1	CHX counter 27, Pf growth 48h 4.1µM, Shiga inhibitor 71
CCOC(=O)c1[nH]c(CN2CCN(c3ccc(OC)cc3)CC2)c(C(=O)OCC)c1C	Pf growth 96h 6.6µM, Pf growth 48h 9.3µM
C=CCNC(=O)C1CCN(c2ccc(S(=O)(=O)N3CCOCC3)cc2Cl)CC1	Pf growth 48h 9.3µM
CC(C)(C)c1cc[n+](CC(=O)Nc2cc(C(F)(F)F)ccc2N2CCOCC2)cc1	Pf growth 96h inconclusive, Pf growth 48h inconclusive (no result: NS1 function inh)
C[n+]1ccccc1/C=C/c1cc(Br)ccc1O	Pf growth 96h inconclusive, Pf growth 48h 0.74µM
CN(C)CC(=O)c1c(N)n(Cc2ccccc2)c(=O)n(C)c1=O	none (no result: NS1 function inh)
C/C(CC(C)C)=N\NC(=O)Nc1ccccc1	CHX counter 41.8, Pf growth 96h inconclusive, Shiga inhibitor 42.4
O=C(NCc1ccc2c(c1)OCO2)c1ccc2c(c1)OCO2	CHX counter 26, Shiga inhibitor 46
CSc1nnc(-c2ccc(Br)s2)n1C	CHX counter 47, Shiga inhibitor 69
Cc1cc(C)c(C#N)c(Sc2nnnn2-c2ccccc2)n1	Pf growth 96h 2.3µM
c1csc(-c2noc(CN3CCOCC3)n2)c1	CHX counter 31, Shiga inhibitor 41
COc1ccc([N+](=O)[O-])cc1NC(=O)C1CCCN1S(=O)(=O)c1cccs1 (stereo not drawn)	Pf growth 48h inconclusive (no result: CHX counter, Shiga inhibitor, NS1 function inh)
CCOC(=O)COc1ccc(S(=O)(=O)Nc2ccc3c(c2)OCCO3)cc1	CHX counter 18 (no result: Pf growth 96h)
CC1CCc2c(sc(NC(=O)CSc3ncnc4c3cnn4-c3ccccc3Cl)c2C#N)C1 (stereo not drawn)	Pf growth 96h inconclusive
CCCCn1c(N)c(N(CCOC)C(=O)C2CC(=O)N(c3ccc(CC)cc3)C2)c(=O)[nH]c1=O (stereo not drawn)	none (no result: CHX counter, Shiga inhibitor, NS1 function inh)
Cc1cc(SCC(=O)N/N=C/c2ccccc2C(=O)O)c(C)cc1Br	NS1 function inh inconclusive
COc1ccc(/C=N/OC(=O)Nc2ccc(Cl)cc2)c(OC)c1	CHX counter 25
O=C(Cn1nnc2ccccc21)Nc1ccc(Cl)cn1	none (no result: NS1 function inh)
COc1ccc(CC(=O)Nc2cc(C)on2)cc1OC	none (no result: Pf growth 96h)
O=C1CCCC/C1=C/Nc1cccc(C(F)(F)F)c1	CHX counter 47.9, Pf growth 96h inconclusive, Shiga inhibitor 50.4
Cc1ccc(-c2nc3ccccc3[nH]2)cc1NC(=O)c1ccc2c(c1)OCO2	CHX counter 14, Pf growth 96h inconclusive, Pf growth 48h inconclusive
CCOc1ccc(/C=C/C(=O)c2c(O)c3ccccc3oc2=O)cc1	none
CCOc1cc(N2CCOCC2)c(OCC)cc1NC(=O)c1cccc(S(=O)(=O)N2CCOCC2)c1	none (no result: CHX counter, Pf growth 96h, Pf growth 48h, Shiga inhibitor, NS1 function inh)
Cc1ccccc1-n1nc2c(c1NC(=O)c1ccc3c(c1)OCO3)CS(=O)(=O)C2	none
S=C(Nc1ccc2nccnc2c1)N1CCCC1	CHX counter 28
CCOc1ccc(C(=O)CCC(=O)N(CC)CC(=O)Nc2c(F)cccc2F)cc1	Pf growth 96h inconclusive, Pf growth 48h inconclusive (no result: CHX counter, Shiga inhibitor, NS1 function inh)
COc1ccc(N2CCN(c3ncccn3)CC2)cc1	CHX counter 24, Shiga inhibitor 152 (no result: Pf growth 96h)
